Source: the supplement of paper PMC10849652
Of roughly 7,900 targets only a part is listed; those with a hit were picked by preference. About 0.6% of all pairs of compound and target were hits.

Assays:
Test in all cases: log2 fold change, soluble protein after heating vs DMSO (PISA); higher = thermal stabilisation; K562 cells, 10 uM, 30 min; active = over 0.2 and 3.5 SD of the protein, either way, in both replicates (recomputed)
[1] = compound: NC(=O)Nc1cc(-c2cccc(F)c2)sc1C(=O)N[C@H]1CCCNC1
How it was run: (§1)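 Soluble protein was quantified by TMTpro 16plex LC-MS/MS after channel sums were equalised. It was obtained as the supernatant after 21,000xg for 90 min from pooled aliquots of K562 cells (2×10^6 cells/mL, 10 μM compound, 30 min) heated for 3 min across 48°C-58°C and extracted in PBS with 0.5% NP-40 at 4°C. Thermal stability values are relative to control samples and come from duplicates. They are given as log2 fold changes.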

[2] = compound: NC(=O)c1cnc(N[C@@H]2CCCC[C@@H]2N)nc1Nc1cccc(-n2nccn2)c1
How it was run: as §1

[3] = compound: NC1(c2ccc(-c3nc4ccn5c(=O)[nH]nc5c4cc3-c3ccccc3)cc2)CCC1
How it was run: as §1

[4] = compound: NCC(=O)Nc1ccc(-n2nc(C(F)(F)F)cc2-c2ccc3c(ccc4ccccc43)c2)cc1
How it was run: as §1

[5] = compound: Nc1ccccc1NC(=O)c1ccc(CNC(=O)OCc2cccnc2)cc1 [entinostat]
How it was run: as §1

[6] = compound: O=C(CCCCCCC(=O)Nc1ccccc1)NO [vorinostat]
How it was run: as §1

[7] = compound: O=C(CCCCCCNC(=O)c1cnc(N(c2ccccc2)c2ccccc2Cl)nc1)NO [citarinostat]
How it was run: as §1

[8] = compound: O=C(O)c1ccc2c(c1)nc(Nc1cccc(Cl)c1)c1ccncc12 [silmitasertib]
How it was run: as §1

[9] = compound: O=C1NC(=O)C(c2cnc3ccccn23)=C1c1cn2c3c(cc(F)cc13)CN(C(=O)N1CCCCC1)CC2
How it was run: as §1

[10] = compound: c1cc(OCCN2CCCCC2)cc(-c2n[nH]c3ccc(-c4nnc[nH]4)cc23)c1
How it was run: as §1

[11] = compound: c1cn2cc(-c3ccc4cn[nH]c4c3)nc(Nc3ccc(N4CCOCC4)cc3)c2n1 [entospletinib]
How it was run: as §1

Measured: log2 fold change

BLVRB (UniProt P30043)
Sequence of UniProt P30043 (P30043 whole entry, looked up): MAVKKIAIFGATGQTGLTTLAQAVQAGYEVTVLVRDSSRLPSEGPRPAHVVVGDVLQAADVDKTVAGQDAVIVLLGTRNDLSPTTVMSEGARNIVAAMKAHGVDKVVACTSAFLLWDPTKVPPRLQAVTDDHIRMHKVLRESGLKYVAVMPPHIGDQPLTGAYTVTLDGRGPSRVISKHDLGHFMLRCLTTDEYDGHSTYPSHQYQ
inactive: [1] 0.069 | [2] 0.006 | [3] -0.116 | [4] 0.018 | [5] 0.058 | [6] 0 | [7] 0.058 | [8] 0.01 | [9] 0.021 | [10] -0.035 | [11] 0.069

APOH (UniProt P02749)
inactive: [1] -0.094 | [2] -0.109 | [3] -0.414 | [4] 0.065 | [5] 0.06 | [6] 0.354 | [7] -0.149 | [8] 0.565 | [10] 0.006 | [11] 0.206

ADD2 isoform 9 (UniProt P35612)
active: [3] -1.2
inactive: [1] 0 | [5] -0.052 | [8] -0.225

ATXN7L3 isoform 2 (UniProt Q14CW9)
inactive: [1] 0.182 | [2] 0.033 | [3] 0.207 | [5] -0.346 | [7] -0.087 | [8] -0.373 | [10] 0.051 | [11] 0.494

ABCA4 (UniProt P78363)
inactive: [1] 0.007 | [2] -0.092 | [3] 0.061 | [5] 0.002 | [6] 0.124 | [7] 0.013 | [8] -0.082 | [9] -0.041 | [10] 0.157 | [11] -0.079

BRMS1 (UniProt Q9HCU9)
Sequence of UniProt Q9HCU9 (Q9HCU9 whole entry, looked up): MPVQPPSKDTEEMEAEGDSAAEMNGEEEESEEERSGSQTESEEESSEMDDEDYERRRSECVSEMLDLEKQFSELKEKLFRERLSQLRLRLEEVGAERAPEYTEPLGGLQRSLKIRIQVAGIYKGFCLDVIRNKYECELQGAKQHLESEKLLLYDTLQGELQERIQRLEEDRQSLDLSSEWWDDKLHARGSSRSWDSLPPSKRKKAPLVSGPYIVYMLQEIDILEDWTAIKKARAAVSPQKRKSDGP
inactive: [2] 0.15 | [3] 0.121 | [6] -0.053 | [7] -0.097 | [8] -0.042 | [9] -0.033 | [10] -0.178 | [11] 0.078

BRD2 isoform 2 (UniProt P25440)
inactive: [1] -0.01 | [2] -0.209 | [4] -0.112 | [5] -0.159 | [6] -0.214

ATXN3 isoform 1 (UniProt P54252)
inactive: [2] -0.256 | [3] -0.137 | [4] -0.019 | [6] -0.003 | [7] -0.01 | [8] 0.093 | [10] -0.015 | [11] 0.058

BRIP1 (UniProt Q9BX63)
Sequence of UniProt Q9BX63 (Q9BX63 whole entry, looked up): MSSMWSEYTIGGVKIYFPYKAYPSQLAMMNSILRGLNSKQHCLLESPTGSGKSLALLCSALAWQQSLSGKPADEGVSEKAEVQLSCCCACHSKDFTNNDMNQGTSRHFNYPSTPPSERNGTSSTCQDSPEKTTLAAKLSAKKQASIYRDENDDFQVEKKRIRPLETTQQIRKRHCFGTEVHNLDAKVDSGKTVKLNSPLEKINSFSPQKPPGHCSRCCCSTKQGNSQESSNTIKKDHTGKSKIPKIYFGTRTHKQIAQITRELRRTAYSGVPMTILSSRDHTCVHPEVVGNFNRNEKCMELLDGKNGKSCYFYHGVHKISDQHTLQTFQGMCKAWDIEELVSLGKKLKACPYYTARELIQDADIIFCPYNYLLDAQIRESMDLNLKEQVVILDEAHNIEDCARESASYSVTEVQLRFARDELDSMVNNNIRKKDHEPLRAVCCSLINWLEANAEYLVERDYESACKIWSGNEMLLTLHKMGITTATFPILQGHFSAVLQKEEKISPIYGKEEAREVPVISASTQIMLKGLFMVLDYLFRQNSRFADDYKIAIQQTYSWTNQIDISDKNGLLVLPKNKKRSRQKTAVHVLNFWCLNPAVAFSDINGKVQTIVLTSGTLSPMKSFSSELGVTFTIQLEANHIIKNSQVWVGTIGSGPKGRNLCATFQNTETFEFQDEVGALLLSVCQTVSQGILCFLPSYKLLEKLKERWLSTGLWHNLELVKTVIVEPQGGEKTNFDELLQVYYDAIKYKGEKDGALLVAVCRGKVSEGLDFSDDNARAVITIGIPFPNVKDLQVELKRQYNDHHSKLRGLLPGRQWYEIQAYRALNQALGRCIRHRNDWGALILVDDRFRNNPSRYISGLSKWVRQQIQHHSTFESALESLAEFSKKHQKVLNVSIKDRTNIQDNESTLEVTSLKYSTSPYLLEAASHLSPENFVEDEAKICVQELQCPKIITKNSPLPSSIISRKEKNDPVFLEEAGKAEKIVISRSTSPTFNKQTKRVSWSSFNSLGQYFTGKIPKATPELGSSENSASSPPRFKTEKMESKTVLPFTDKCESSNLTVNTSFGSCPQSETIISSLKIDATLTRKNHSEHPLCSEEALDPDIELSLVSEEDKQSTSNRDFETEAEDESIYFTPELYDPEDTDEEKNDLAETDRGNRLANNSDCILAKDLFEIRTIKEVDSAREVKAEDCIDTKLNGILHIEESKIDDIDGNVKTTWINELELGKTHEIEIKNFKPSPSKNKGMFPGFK
inactive: [1] 0.139 | [2] -0.139 | [4] -0.099 | [5] 0.001 | [6] -0.025 | [7] 0.054 | [9] -0.07 | [10] 0.077 | [11] -0.055

BSCL2 isoform 4 (UniProt Q96G97)
inactive: [2] -0.197 | [3] -0.013 | [4] 0.007 | [6] 0.074 | [8] 0.172 | [9] 0.033

BAIAP2 isoform 4 (UniProt Q9UQB8)
inactive: [1] 0.019 | [5] -0.095

AARSD1 (UniProt Q9BTE6)
inactive: [2] -0.066 | [3] -0.048 | [7] 0.144 | [8] 0.137 | [10] 0.066 | [11] -0.371

AASDH (UniProt Q4L235)
inactive: [1] -0.044 | [3] -0.12 | [4] -0.166 | [5] 0.007 | [6] 0.051 | [8] 0.036 | [9] -0.064

BAP18 isoform 3 (UniProt Q8IXM2)
Sequence of UniProt Q8IXM2 (Q8IXM2 whole entry, looked up): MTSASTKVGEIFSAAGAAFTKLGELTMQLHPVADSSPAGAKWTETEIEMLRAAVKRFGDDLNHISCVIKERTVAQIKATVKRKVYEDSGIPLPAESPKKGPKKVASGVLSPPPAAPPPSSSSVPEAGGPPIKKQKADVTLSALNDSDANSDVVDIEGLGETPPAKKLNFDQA
inactive: [3] -0.042 | [6] 0.192 | [8] -0.119

ALDH2 isoform 2 (UniProt P05091)
Sequence of UniProt P05091 (P05091 whole entry, looked up): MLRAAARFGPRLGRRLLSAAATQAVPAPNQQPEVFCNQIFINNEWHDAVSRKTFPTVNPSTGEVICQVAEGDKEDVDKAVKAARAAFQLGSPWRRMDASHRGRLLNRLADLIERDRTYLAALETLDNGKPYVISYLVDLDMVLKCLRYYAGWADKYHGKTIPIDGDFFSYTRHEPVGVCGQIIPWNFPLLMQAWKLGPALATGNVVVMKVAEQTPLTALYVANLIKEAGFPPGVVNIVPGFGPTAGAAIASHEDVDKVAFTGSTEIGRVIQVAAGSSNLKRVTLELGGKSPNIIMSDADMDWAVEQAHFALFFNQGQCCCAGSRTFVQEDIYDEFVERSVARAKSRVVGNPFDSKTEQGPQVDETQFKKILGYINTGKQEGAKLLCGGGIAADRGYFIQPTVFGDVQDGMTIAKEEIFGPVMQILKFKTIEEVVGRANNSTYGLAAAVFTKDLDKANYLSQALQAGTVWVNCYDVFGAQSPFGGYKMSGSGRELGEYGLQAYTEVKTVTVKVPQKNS
inactive: [1] -0.345 | [2] -0.389 | [4] -0.351 | [5] -0.14 | [6] 0.083 | [7] -0.055 | [9] 0.051 | [10] -0.36 | [11] 0.118

ARRDC1 (UniProt Q8N5I2)
inactive: [1] 0.013 | [3] -0.06 | [4] 0.057 | [5] 0.075 | [6] -0.086 | [7] 0.056 | [8] 0.075 | [9] -0.008 | [10] -0.001 | [11] -0.014

ABCA3 (UniProt Q99758)
inactive: [1] 0.021 | [2] -0.001 | [4] -0.196 | [5] -0.064 | [6] 0.02 | [7] 0.021 | [9] 0.134 | [10] 0 | [11] 0.141

BRAF (UniProt P15056)
Sequence of UniProt P15056 (P15056 whole entry, looked up): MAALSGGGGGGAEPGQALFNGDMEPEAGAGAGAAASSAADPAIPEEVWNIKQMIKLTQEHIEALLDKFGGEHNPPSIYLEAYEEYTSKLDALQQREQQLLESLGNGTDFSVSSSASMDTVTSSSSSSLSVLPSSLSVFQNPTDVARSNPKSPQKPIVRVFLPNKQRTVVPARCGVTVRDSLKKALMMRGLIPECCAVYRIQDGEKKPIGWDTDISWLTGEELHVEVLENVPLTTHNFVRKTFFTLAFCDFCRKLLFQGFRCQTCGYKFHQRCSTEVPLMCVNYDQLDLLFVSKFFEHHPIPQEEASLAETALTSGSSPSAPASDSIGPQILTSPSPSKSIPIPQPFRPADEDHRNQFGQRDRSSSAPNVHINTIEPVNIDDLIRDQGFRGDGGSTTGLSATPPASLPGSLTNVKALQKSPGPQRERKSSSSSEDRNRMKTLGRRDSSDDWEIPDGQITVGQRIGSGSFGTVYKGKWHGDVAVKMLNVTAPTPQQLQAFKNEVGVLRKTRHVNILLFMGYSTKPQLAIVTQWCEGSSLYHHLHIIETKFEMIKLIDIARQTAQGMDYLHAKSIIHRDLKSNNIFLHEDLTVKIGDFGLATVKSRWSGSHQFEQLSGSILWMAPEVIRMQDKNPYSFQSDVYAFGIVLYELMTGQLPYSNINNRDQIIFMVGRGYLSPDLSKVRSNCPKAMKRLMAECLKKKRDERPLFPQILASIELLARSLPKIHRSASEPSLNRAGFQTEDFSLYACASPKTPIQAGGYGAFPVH
inactive: [1] -0.102 | [2] -0.079 | [4] -0.046 | [5] 0.009 | [6] 0.012 | [7] -0.002 | [8] 0.024 | [9] -0.007 | [10] -0.067 | [11] 0.035

ARFIP1 isoform 2 (UniProt P53367)
inactive: [1] 0.11 | [3] -0.147 | [5] 0.012 | [6] 0.331 | [8] -0.08 | [9] -0.062

ARMC8 isoform 6 (UniProt Q8IUR7)
inactive: [2] -0.023 | [4] 0.025

ARL4A (UniProt P40617)
Sequence of UniProt P40617 (P40617 whole entry, looked up): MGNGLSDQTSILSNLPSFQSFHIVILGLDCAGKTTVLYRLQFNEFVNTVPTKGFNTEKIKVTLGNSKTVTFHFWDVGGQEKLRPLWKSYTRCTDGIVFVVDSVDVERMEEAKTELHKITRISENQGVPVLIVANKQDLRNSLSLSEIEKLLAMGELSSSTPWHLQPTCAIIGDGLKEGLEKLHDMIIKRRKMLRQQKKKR
inactive: [2] -0.276 | [3] -0.117 | [8] 0.068

ARHGAP25 isoform 4 (UniProt P42331)
inactive: [2] 0.068 | [3] -0.181 | [4] -0.127 | [6] -0.099 | [7] 0.105 | [8] 0.213 | [9] 0.021 | [10] -0.049 | [11] 0.073

ABHD11 (UniProt Q8NFV4)
inactive: [2] -0.089 | [3] -0.139 | [4] 0.016 | [6] -0.042 | [7] 0.058 | [8] -0.021 | [9] -0.159 | [10] -0.009 | [11] 0.006

ADAM15 (UniProt Q13444)
inactive: [1] -0.023 | [2] 0.034 | [4] -0.024 | [5] 0.085 | [6] 0.092 | [9] 0.031

ALG14 (UniProt Q96F25)
Sequence of UniProt Q96F25 (Q96F25 whole entry, looked up): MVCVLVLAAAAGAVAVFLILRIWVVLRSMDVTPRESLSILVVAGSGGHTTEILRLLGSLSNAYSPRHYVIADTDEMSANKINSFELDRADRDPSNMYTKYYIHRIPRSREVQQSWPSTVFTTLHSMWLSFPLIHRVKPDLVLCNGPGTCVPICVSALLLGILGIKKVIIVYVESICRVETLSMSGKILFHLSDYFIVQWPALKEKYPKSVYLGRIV
inactive: [2] 0.018 | [3] -0.118 | [4] -0.081 | [6] 0.29 | [7] 0.028 | [8] 0.076 | [9] 0.061 | [10] -0.123 | [11] -0.063

AKNA (UniProt Q7Z591)
inactive: [1] -0.069
active: [5] 1.72

BRAF, A0A2R8Y8E0
inactive: [2] 0.214 | [3] -0.31 | [8] -0.064

ACSL6 isoform 1 (UniProt Q9UKU0)
Sequence of UniProt Q9UKU0 (Q9UKU0 whole entry, looked up): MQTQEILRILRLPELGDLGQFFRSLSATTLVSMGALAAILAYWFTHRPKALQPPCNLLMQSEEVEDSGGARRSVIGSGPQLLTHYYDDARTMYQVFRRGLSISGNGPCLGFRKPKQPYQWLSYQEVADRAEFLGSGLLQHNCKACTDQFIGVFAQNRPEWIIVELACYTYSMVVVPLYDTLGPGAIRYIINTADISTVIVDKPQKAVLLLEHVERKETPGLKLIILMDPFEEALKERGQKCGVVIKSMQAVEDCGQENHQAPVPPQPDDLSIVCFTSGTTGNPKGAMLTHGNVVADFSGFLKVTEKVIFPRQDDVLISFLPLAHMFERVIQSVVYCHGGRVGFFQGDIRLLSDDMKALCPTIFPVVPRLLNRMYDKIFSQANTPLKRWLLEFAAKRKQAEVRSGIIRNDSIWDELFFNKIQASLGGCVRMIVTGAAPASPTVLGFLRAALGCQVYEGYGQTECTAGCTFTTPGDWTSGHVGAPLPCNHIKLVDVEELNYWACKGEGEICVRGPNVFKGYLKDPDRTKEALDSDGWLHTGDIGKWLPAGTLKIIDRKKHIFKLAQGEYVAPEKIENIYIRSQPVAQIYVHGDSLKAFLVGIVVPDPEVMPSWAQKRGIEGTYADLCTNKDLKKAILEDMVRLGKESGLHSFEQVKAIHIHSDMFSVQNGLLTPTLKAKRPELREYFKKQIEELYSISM
inactive: [1] 0.061 | [3] -0.152 | [4] -0.174 | [5] -0.056 | [6] 0.048 | [8] -0.077 | [9] -0.421

AUH (UniProt Q13825)
inactive: [2] 0.011 | [3] -0.023 | [4] 0.103 | [6] 0.018 | [7] -0.103 | [8] -0.061 | [10] 0.003 | [11] -0.068

BRD8 isoform 2 (UniProt Q9H0E9)
inactive: [1] -0.016 | [2] -0.205 | [4] -0.13 | [5] 0.039 | [6] -0.092 | [7] -0.019 | [9] 0.102 | [10] -0.09 | [11] 0.045

ANGEL1 (UniProt Q9UNK9)
inactive: [4] -0.004

ACTR3B (UniProt Q9P1U1)
inactive: [4] -0.217 | [6] -0.067

AZI2 (UniProt Q9H6S1)
inactive: [1] -0.094 | [4] -0.152 | [5] 0.041 | [7] -0.014 | [10] -0.028 | [11] -0.142

AGAP3 isoform 4 (UniProt Q96P47)
inactive: [1] 0.034 | [2] -0.128 | [3] -0.001 | [5] 0.021 | [7] -0.063 | [8] -0.019 | [9] 0.127 | [10] -0.18 | [11] 0.036

ADPRH (UniProt P54922)
inactive: [1] 0.015 | [3] -0.178 | [5] -0.034 | [6] -0.039 | [8] 0.086 | [9] -0.104
active: [4] -0.623

AIF1 (UniProt P55008)
Sequence of UniProt P55008 (P55008 whole entry, looked up): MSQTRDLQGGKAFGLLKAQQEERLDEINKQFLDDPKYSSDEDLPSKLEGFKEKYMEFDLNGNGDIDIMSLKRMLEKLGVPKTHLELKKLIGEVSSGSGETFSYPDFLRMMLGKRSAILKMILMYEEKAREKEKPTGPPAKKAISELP
inactive: [1] 0.04 | [2] 0.004 | [4] 0.021 | [5] -0.105 | [9] 0.068

ADD1 isoform 4 (UniProt P35611)
inactive: [6] 0.05 | [9] 0.027

AUNIP isoform 2 (UniProt Q9H7T9)
Sequence of UniProt Q9H7T9 (Q9H7T9 whole entry, looked up): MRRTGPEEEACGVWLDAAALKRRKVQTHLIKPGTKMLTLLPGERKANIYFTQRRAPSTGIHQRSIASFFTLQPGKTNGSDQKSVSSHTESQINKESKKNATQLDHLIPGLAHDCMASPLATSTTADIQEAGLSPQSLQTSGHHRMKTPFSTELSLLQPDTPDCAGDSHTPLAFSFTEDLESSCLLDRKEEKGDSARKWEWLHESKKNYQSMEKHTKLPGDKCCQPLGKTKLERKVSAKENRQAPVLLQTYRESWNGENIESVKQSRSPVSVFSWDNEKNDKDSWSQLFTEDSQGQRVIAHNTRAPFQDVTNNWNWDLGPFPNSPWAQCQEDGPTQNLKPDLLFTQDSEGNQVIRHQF
inactive: [1] -0.194 | [2] -0.037 | [4] 0.073 | [5] 0.003
